Where “and” joins values, the source holds several entries; their conditions need not be identical. Identical values can stand only once. Records with an inconclusive call do not appear. Calls of active or inactive are those of the source. The call rests on the fitted dose curve; in most records, active means well fitted curve in the direction sought with a large enough effect; inconclusive means small, poorly fitted or top-dose-only effect, or another doubt; inactive means no such curve, though single readings can be large; an effect the other way counts as inactive or inconclusive.
Columns and labels:
[1] = Viability qHTS for spleen associated tyrosine kinase inhibitor (SYKi) naive MV4-11 cells (AID 1963823); further: nearly all actives have a fitted effect of over 40% in size
Method in brief: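 SYKi-naive MV4-11 AML cells, 500 per well, were exposed to library compounds for 72 hr at 37 C, 5% CO2. Viability was then read by CellTiter-Glo luminescence after 10 min at room temperature.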

[2] = Viability qHTS for spleen associated tyrosine kinase inhibitor (SYKi) drug resistant MV4-11 cells (AID 1963824); further: nearly all actives have a fitted effect of over 35% in size
Method in brief: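 SYK-inhibitor-resistant MV4-11 AML cells were seeded at 500 per well onto compound and cultured 72 hours (37 °C, 5% CO2). CellTiter-Glo was then added, and after 10 min at room temperature, luminescence gave viability.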

[3] = Quantitative highthroughput screen to assess conditional lethalithy of NOMO1 cells grown in RPMI1640 with dialyzed fetal bovine serum (RPMI+ds) (AID 1963877); further: nearly all actives have a fitted effect of over 30% in size
Method in brief: (§1)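 Each medium arm—HPLM with 10% dialyzed FBS, or RPMI1640 with 5 mM glucose and 10% untreated or dialyzed FBS—was screened against an 11-point, 3-fold compound titration for 48 h at 37 °C, with CellTiter-Glo luminescence as endpoint.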

[4] = Quantitative highthroughput screen to assess conditional lethalithy of P12 Ichikawa cells grown in RPMI1640 with dialyzed fetal bovine serum (RPMI+ds) (AID 1963880); details: Potency: P12-Ichikawa viability; further: nearly all actives have a fitted effect of over 35% in size;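 on Viability: 100% = DMSO wells and 0% = empty wells on each plate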
Method in brief: as §1

[5] = Quantitative highthroughput screen to assess conditional lethalithy of P12 Ichikawa cells grown in RPMI1640 with untreated serum (RPMI+s) (AID 1963881); details: Potency: viability; further: nearly all actives have a fitted effect of over 35% in size;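 on Viability: series mostly up to about 46 µM; 100% = DMSO wells and 0% = empty wells without cells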
Method in brief: as §1

[6] = Quantitative highthroughput screen to assess conditional lethalithy of SEM cells grown in Human Plasma-Like Medium with dialyzed fetal bovine serum (HPLM+ds) (AID 1963882); further: nearly all actives have a fitted effect of over 35% in size; on Viability: series mostly up to about 46 µM
Method in brief: as §1

[7] = Quantitative highthroughput screen to assess conditional lethalithy of SEM cells grown in RPMI1640 with unreated serum (RPMI+s) (AID 1963883); further: nearly all actives have a fitted effect of over 35% in size;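 on Viability: 100% = DMSO wells and 0% = empty wells without cells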
Method in brief: as §1

[8] = Cellular viability qHTS for adrenocortical cancer (ACC) cell line SW-13 (AID 1963989); details: SW-13 ACC cells viability, CellTiter-Glo, 48 h; activity (max response): stronger effect = lower value; further: nearly all actives have a fitted effect of over 65% in size;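 on activity (max response): cells grown in serum-free medium with ITS supplement; on the % scale 0 is the no-effect control and ±100 the full control effect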
Method in brief: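 SW-13 cells in ITS-supplemented serum-free DMEM were plated overnight, then exposed for 48 h at 37C to compound titrations (up to 46 uM final). Viability was read by CellTiter-Glo luminescence; four-parameter logistic fits gave IC50 and efficacy.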

[9] = Cellular viability qHTS for adrenocortical cancer (ACC) cell line NCI-H295R (AID 1963990); further: nearly all actives have a fitted effect of over 60% in size;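 on activity change, negative = viability loss: 0% = DMSO only wells and -100% = full killing with cytotoxic reference compound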
Method in brief: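 Luminescent ATP read-out (CellTiter-Glo, 20 min RT) after 48 h drug exposure of NCI-H295R cells; a titration up to 46 uM final. Data normalized to doxorubicin (100% inhibition) and DMSO (0%); 4-parameter fit gives IC50, max response.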

[10] = Quantitative highthroughput screen to assess conditional lethalithy of NOMO1 cells grown in Human Plasma-Like Medium with dialyzed fetal bovine serum (HPLM+ds) (AID 1963878); further: nearly all actives have a fitted effect of over 35% in size;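 on Viability: 100% = DMSO wells and 0% = empty wells on each plate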
Method in brief: as §1

[11] = Quantitative highthroughput screen to assess conditional lethalithy of SEM cells grown in RPMI1640 with dialyzed fetal bovine serum (RPMI+ds) (AID 1963884); further: nearly all actives have a fitted effect of over 35% in size;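 on Viability: series mostly up to about 46 µM; 100% = DMSO control wells and 0% = empty wells without cells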
Method in brief: as §1

[12] = Quantitative highthroughput screen to assess conditional lethalithy of P12 Ichikawa cells grown in Human Plasma-Like Medium with dialyzed fetal bovine serum (HPLM+ds) (AID 1963879); details: Potency: viability; further: nearly all actives have a fitted effect of over 35% in size; on Viability: series mostly up to about 46 µM
Method in brief: as §1
Potency means the concentration at half of the fitted maximal effect.

Cn1c(Nc2ccc(C(F)(F)F)cc2)nc2cc(Oc3ccnc(-c4ncc(C(F)(F)F)[nH]4)c3)ccc21
inactive: activity (max response) [8] -8.43% | Potency [9]
active: Potency [1] 2.91 µM | Potency [2] 1.3 µM | Potency [3] 23.5 µM | Potency [4] 18.7 µM | Potency [5] 14.8 µM | Potency [6] 9.35 µM | Potency [7] 4.69 µM

N#CCNC(=O)c1ccc(-c2ccnc(Nc3ccc(N4CCOCC4)cc3)n2)cc1
active: Potency [1] 0.411 µM | Potency [2] 580 nM and 934 nM | Potency [10] 23.5 µM | Potency [6] 11.8 µM | Potency [7] 10.5 µM | Potency [8] 25.1 µM

COc1ccc(-c2cc3c(C)nc(N)nc3n(C3CCC(OCCO)CC3)c2=O)cn1 (centres undefined)
active: Potency [1] 0.105 µM | Potency [2] 206 nM and 417 nM | Potency [10] 0.105 µM | Potency [6] 0.833 µM | Potency [7] 0.469 µM | Potency [11] 1.87 µM | Potency [8] 1.12 µM | Potency [9] 0.501 µM

Cc1nc(N)sc1-c1ccnc(Nc2ccc(N3CCOCC3)cc2)n1
active: Potency [1] 0.082 µM | Potency [2] 0.164 µM | Potency [10] 4.18 µM | Potency [7] 2.35 µM
inactive: activity (max response) [8] 4.45% | Potency [9]

Nc1nc(N)c2nc(-c3cccc(O)c3)c(-c3cccc(O)c3)nc2n1
active: Potency [1] 13 µM | Potency [2] 14.6 µM | Potency [10] 10.5 µM | Potency [6] 10.5 µM | Potency [7] 18.7 µM

Cc1cccc2c1CC[C@H](CN1CCC(c3c(Cl)cccc3Cl)CC1)C[C@@H]2O
inactive: Potency [12]
active: Potency [1] 3.26 µM | Potency [2] 2.59 µM | Potency [10] 8.33 µM

Cc1cn([C@@H]2O[C@H](CO)[C@@H](O)[C@H]2F)c(=O)[nH]c1=O
inactive: Potency [1] | Potency [2] | Potency [10] | Potency [12] | Potency [6] | Potency [7] | Potency [11] | activity (max response) [8] 7.23% | Potency [9]

CNC(=O)c1cc(Oc2ccc(NC(=O)Nc3cc(C(C)(C)C)nn3-c3ccc4ncccc4c3)c(F)c2)ccn1
inactive: Potency [10] | Potency [4] | Potency [5]
active: Potency [1] 0.0366 µM | Potency [2] 73.1 nM and 52.5 nM | Potency [11] 0.469 µM | Potency [8] 28.2 µM | Potency [9] 31.6 µM

O=C(Nc1nnc(-c2ccco2)o1)c1cc(-c2ccccc2)nc2ccccc12
active: Potency [1] 13.2 µM | Potency [2] 13.2 µM | Potency [10] 5.9 µM | Potency [12] 4.69 µM | Potency [5] 26.4 µM | Potency [7] 4.69 µM | Potency [11] 20.9 µM | Potency [9] 10 µM

COc1cc2ncnc(Nc3cccc(Cl)c3)c2cc1OC
active: Potency [1] 4.61 µM and 5.17 µM | Potency [2] 4.17 µM and 6.51 µM | Potency [10] 4.69 µM | Potency [6] 0.332 µM | Potency [7] 0.166 µM | Potency [11] 0.372 µM | Potency [8] 5.62 µM

CC(C)(C)NC(=O)Nc1cccc(Nc2ncc(F)c(NC(C)(C)CO)n2)c1
active: Potency [1] 1.48 µM | Potency [2] 2.31 µM | Potency [12] 8.33 µM | Potency [7] 7.43 µM | Potency [11] 6.62 µM
inactive: Potency [10]

c1ccc(CNc2nc(NCc3ccccc3)c3ccccc3n2)cc1
inactive: Potency [12] | Potency [11]
active: Potency [1] 1.86 µM | Potency [2] 2.09 µM | Potency [10] 26.4 µM | Potency [8] 3.98 µM | Potency [9] 7.08 µM

Cn1cc(C2=C(c3c4n(c5ccccc35)CCC(CN)C4)C(=O)NC2=O)c2ccccc21 (centres undefined)
active: Potency [1] 2.15 µM | Potency [2] 2.7 µM | Potency [3] 18.7 µM | Potency [6] 10.5 µM | Potency [7] 10.5 µM | Potency [11] 11.8 µM
inactive: activity (max response) [8] -20.5% | activity change, negative = viability loss [9] -2.33% [at 9.17 µM]

c1nc2nc(Nc3ccc(N4CCOCC4)cc3)nc(NC3CCCCC3)c2[nH]1
active: Potency [1] 224 nM and 209 nM | Potency [2] 317 nM and 366 nM | Potency [10] 14.8 µM | Potency [5] 2.64 µM | Potency [7] 2.35 µM | Potency [11] 2.35 µM | Potency [9] 2.82 µM

NCCCC(O)(P(=O)(O)O)P(=O)(O)O
inactive: Potency [1] | Potency [2] | activity (max response) [8] -4.27% | Potency [9]
active: Potency [3] 16.6 µM | Potency [6] 16.6 µM | Potency [11] 3.72 µM

CCC(C(=O)O)C1CCC(C)C(C(C)C(O)C(C)C(=O)C(CC)C2OC3(C=CC(O)[C@@]4(CC[C@](C)(C5CC[C@@](O)(CC)C(C)O5)O4)O3)C(C)CC2C)O1 (some centres undefined)
active: Potency [1] 0.332 µM | Potency [2] 0.417 µM | Potency [3] 1.18 µM | Potency [7] 1.66 µM | Potency [8] 2.82 µM | Potency [9] 0.708 µM

O[C@@H](CNC[C@H](O)[C@H]1CCc2cc(F)ccc2O1)[C@@H]1CCc2cc(F)ccc2O1
inactive: Potency [12]
active: Potency [1] 10.6 µM | Potency [2] 21.1 µM | Potency [10] 20.9 µM

CC(C)c1cc(C(=O)N2Cc3ccc(CN4CCN(C)CC4)cc3C2)c(O)cc1O
active: Potency [1] 0.0332 µM | Potency [2] 41.1 nM and 52.5 nM | Potency [3] 0.662 µM | Potency [9] 0.631 µM

CN(C)C(=O)C(CCN1CCC(O)(c2ccc(Cl)cc2)CC1)(c1ccccc1)c1ccccc1
active: Potency [1] 16.8 µM and 14.8 µM | Potency [2] 15 µM and 10.5 µM | Potency [3] 20.9 µM | Potency [8] 5.17 µM | Potency [9] 1.84 µM and 28.2 µM
